Source: PubChem BioAssay
In the library only some 21% were active in any assay of this set; here they are far more common.
ClpP mod: qHTS Assay for Activators of ClpP; ATP-dependent Clp protease proteolytic subunit (Bacillus subtilis (strain 168)), P80244; purified B. subtilis ClpP, FRET peptide cleavage, 20 min; Potency, µM (top dose mostly 57.5 µM), inactives show at the highest dose activity change, negative = active; 1.9% of 340,000 active; active means well fitted falling curve with a large enough effect; inconclusive means small, poorly fitted or top-dose-only effect; inactive means no such curve, though single readings can be large or run the other way; further: potency means the concentration at half of the fitted maximal effect; the source files actives as falling curves though it sought activators and does not explain the sign; nearly all actives have a fitted effect of over 65% in size
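FRET quenching reversal measured ClpP activation: 10 microg/mL B. subtilis ClpP at pH 8 with the FRET-FV decapeptide, read at 430 nm after 320 nm excitation. The 20-min minus 0-min signal was scaled between DMSO/no-enzyme wells and ADEP (5.8 microM final).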
TDP1 cell CPT: DT40-hTDP1 cell growth loss with CPT. chicken DT40 Tdp1-/-;hTDP1 cells + 20 nM CPT, ATP luminescence, 48 h. Potency, µM (highest dose often 46.2 µM), for the others: at the highest dose activity change, negative = growth inhibition, most hits filed as inhibitors. 12% of 420,000 active. AID 686979; further: potency means the concentration at half of the fitted maximal effect; on the % scale 0 is the no-effect control and ±100 the full control effect; nearly all actives have a fitted effect of over 55% in size
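Cell growth measured by CellTiter-Glo luminescence after a minimum 48 h, 37 C compound exposure with 20 nM CPT in Tdp1-knockout DT40 cells stably expressing hTDP1, seeded 400/well; qHTS titration format.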
IL-1B inflam inh: inhibitors of inflammasome signaling (IL-1 beta secretion) | THP-1 LPS/ATP IL-1B secretion, AlphaLISA, 16 h; hits give low values | activity change, % at 57.5 µM | 4.7% of 360,000 active | AID 743279; in the data active means activity change below about -50%; inconclusive means mostly about -30% to -49%; further: on the % scale 0 is the no-effect control and ±100 the full control effect
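THP-1 cells pretreated 1 hr with compounds (up to 57.5 uM final), then stimulated with LPS (250 ng/mL final) plus ATP (1.25 mM final); secreted IL-1B measured by AlphaLISA after 16 hr, decreased signal indicating inhibition.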
DRD3 antagonist: antagonists of human D3 dopamine receptor; P35462; D3R cells, DiscoveRx beta-arrestin luminescence, antagonist mode; hits give low values; max response, negative = inhibition, %; 2.5% of 360,000 active; AID 652054; in the data active means max response below about -50%; inconclusive means no clear call, values can overlap the other calls; further: on the % scale 0 is the no-effect control and ±100 the full control effect
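Cells expressing the human receptor were seeded at 1500 cells/well, incubated overnight at 37 degrees C in 5% CO2, then exposed to library compounds with dopamine controls for 90 minutes at 37 degrees C before luminescent detection.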
DRD3 agonist: activates the human D3 dopamine receptor; P35462; D3R DiscoveRx beta-arrestin cells, luminescence, 90 min; max activation, %; 0.58% of 410,000 active; in the data active means max activation above about 30%; further: 0% is about no effect
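Agonist mode: compounds and dopamine controls were applied to plated cells for 90 min at 37 degrees C after an overnight attachment at 1500 cells/well. Luminescent read-out followed 30 - 60 minutes at room temperature with DiscoveRx detection reagent.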
DT40 TDP1 no CPT: qHTS for Inhibitors of human tyrosyl-DNA phosphodiesterase 1 (TDP1): qHTS in cells in absence of CPT; DT40 Tdp1-/- hTDP1 cells, no CPT, ATP luminescence, 48 h; 15% of 420,000 active; Potency, µM (series often up to 46.2 µM), inactives show top-dose activity change, negative = growth inhibition, usual class: inhibitors; AID 686978, 2013; further: potency means the concentration at half of the fitted maximal effect; on the % scale 0 is the no-effect control and ±100 the full control effect; nearly all actives have a fitted effect of over 55% in size
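Readout: luminescence from CellTiter-Glo after 30 min in the dark at RT. Cells: DT40 Tdp1-/- with stable hTDP1, 400/well. Exposure: compounds alone, ≥48 hr, 37 °C.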
Starred values were filed as active, the others as inactive; ? = inconclusive; . = no result shown. Unless noted, the call rests on the fitted dose curve; in most records, active means well fitted inhibition curve with a large enough effect; inconclusive means small, poorly fitted or top-dose-only effect; inactive means flat fitted curve, though single readings scatter.

SMILES | ClpP mod | TDP1 cell CPT | IL-1B inflam inh | DRD3 antagonist | DRD3 agonist | DT40 TDP1 no CPT
O=c1c2ccccc2[nH]c(=S)n1CCN1CCc2ccccc2C1 | . | -17% | 9 | -90* | -27 | -15%
C/C(=N\NC(=O)c1cc2ccccc2cc1O)c1ccc(C)o1 | -1% | 18µM* | 17 | ? | -11 | 15µM*
O=C(c1cccc(F)c1)N1CCC2(CC1)CCN(c1ccc(-c3ccccc3)cc1)CC2 | . | 9% | . | . | . | 1%
CC(=O)NCCNC(=O)C1Cc2c(-c3cccc(NC(C)=O)c3)ccnc2O1 (configuration not stated) | -21% | 0% | 16 | -29 | 4 | 1%
O=C(CSc1nc2ccccc2c(=O)n1-c1ccccc1)N1CCc2ccccc2C1 | -1% | 26µM* | -16 | -24 | 1 | 16µM*
COCCNc1nnc(SCC(=O)Nc2nnc(-c3ccccc3)o2)s1 | -1% | -2% | 10 | 16 | 8 | 12%
CCc1nc2c(c(=O)[nH]1)C1(CCCC1)Cc1ccccc1-2 | -7% | -15% | -7 | 11 | 3 | -20%
COc1cc(/C=N\Nc2nc3ccccc3[nH]2)cc(OC)c1OC | -7% | 21µM* | 0 | -2 | -2 | 12µM*
CCc1cccc(CC)c1NC(=O)c1ccc(-c2cc(Cl)ccc2Cl)o1 | ? | ? | 35 | 0 | -8 | ?
CCCC(=O)Nc1nnc(-c2cccc(OCC)c2)s1 | 28µM* | -1% | -28 | 8 | 1 | ?
COc1cc(OC)c2c(C)cc(=O)oc2c1 | 10% | 10% | ? | 0 | -2 | 4%
COc1cccc(C2=CC(c3cccc(OC)c3OC(F)F)n3nnnc3N2)c1 (configuration not stated) | 1% | ? | 2 | 25 | 0 | ?
CC(C)c1ccc(CNc2nc(-c3ccco3)nn2S(=O)(=O)c2ccc(F)cc2)cc1 | 1% | 21µM* | . | . | -12 | ?
CC1CCC2C(=O)N(c3ccc(Cc4ccncc4)cc3)C(=O)C2C1 (configuration not stated) | . | 5.8µM* | 0 | -12 | -7 | 10µM*
Cc1ccc(COC(=O)c2ccc3ccccc3n2)cc1 | . | 8% | 14 | 10 | 5 | 2%
COc1ccc(CNC(=O)c2ccc3nc(CCc4ccccc4)oc3c2)cc1OC | -26% | 18µM* | . | . | 12 | 16µM*
O=C(Cn1c(-c2ccccc2)c[n+]2ccsc12)c1ccc(Br)cc1 | . | 7.3µM* | -86* | -2 | 3 | 3.3µM*
Brc1cccc(CNn2cnnc2)c1 | . | 5% | 17 | -17 | 7 | -5%
CCSc1nnc(NC(=O)C2CCCN(C(=O)c3ccc(Cl)cc3)C2)s1 (configuration not stated) | 4% | 6.5µM* | 19 | ? | -11 | 5.2µM*
CN(c1ccccc1)S(=O)(=O)c1cccc(C(=O)N2CCCCCC2)c1 | . | 16µM* | -1 | 0 | -9 | 21µM*
O=C(Nc1ccc(N2CCN(C(=O)c3ccco3)CC2)cc1)c1ccco1 | . | 0% | -3 | 2 | -1 | 5%
CCC(CC)C(=O)Nc1nnc(-c2cccs2)s1 | 25µM* | 1% | 17 | 16 | -1 | ?
COc1cc(OC)cc(C(=O)Nc2ccc(S(=O)(=O)Nc3nc(C)cc(C)n3)cc2)c1 | . | 9% | 21 | -14 | -6 | 5%
Cc1cnc(C(=O)N2CCCC(C(=O)c3cccc(OC(C)C)c3)C2)cn1 (configuration not stated) | -4% | ? | 11 | -5 | 0 | -26%
CC(=O)N1CCc2c(sc3c2c(=O)n(Cc2ccccc2)c(=O)n3Cc2cccc(Cl)c2)C1 | -5% | ? | . | . | 8 | ?
SMILES | ClpP mod | TDP1 cell CPT | IL-1B inflam inh | DRD3 antagonist | DRD3 agonist | DT40 TDP1 no CPT
CC(C)(C)c1ccc(C(=O)N2CCC2(C)C(=O)NCc2cccc3ccccc23)cc1 (configuration not stated) | -3% | 18µM* | 0 | -8 | -3 | -96%
CCOC(=O)C(=CNc1cc(C)ccc1-n1cccc1)C(=O)OCC | . | 18µM* | . | 50 | 27 | 16µM*
Cc1cccc(Cn2c(SCc3ccc(C(=O)NC4CCCCC4)cc3)nc3ccncc32)c1 | 3% | -9% | . | . | -22 | -19%
CCc1ccc(-c2cc3c(=O)n(CC(=O)NCCCN4CCN(CC)CC4)nc(C)n3n2)cc1 | 7% | 18µM* | ? | 12 | 2 | ?
Cc1ccc(C2C=C(c3ccccc3)Nc3nc(NS(C)(=O)=O)nn32)cc1 (configuration not stated) | 5% | 3% | . | . | 5 | -2%
O=C(COc1ccccc1)Nc1nc(-c2ccncc2)cs1 | -3% | 21µM* | 37 | -1 | 6 | 16µM*
Cc1nc2ccccn2c1C(=O)NC1CCCc2ccccc21 (configuration not stated) | -20% | 7.3µM* | 55 | 37 | 1 | 7.3µM*
C/C(=N\NC(=O)c1ccccc1OCCOc1ccccc1)c1ccccc1F | . | ? | -65* | 8 | 7 | 16µM*
CCC(=O)c1ccc(OCC(=O)OCC(=O)N2CCc3ccccc32)cc1 | 2% | 14% | 18 | 18 | 1 | -1%
COc1ccc(C)cc1NC(=O)C(Sc1nnc(Nc2cc(C)ccc2OC)s1)c1ccccc1 (configuration not stated) | -5% | ? | -4 | -5 | -9 | ?
O=C(COc1ccccc1Cl)Nc1nc2c(s1)CCCC2 | -3% | 8.2µM* | . | . | -13 | 10µM*
CSc1nc2cc(C)nn2c(-c2ccccc2Cl)c1C#N | -2% | 4% | 13 | 0 | 2 | 7%
CC1CCN(C(=O)CSc2nnc(NC(=O)Nc3ccccc3)s2)CC1 | -4% | ? | . | . | 7 | ?
O=S(=O)(Cc1ccc(Cl)cc1)Nc1ccc2c(c1)OCO2 | 0% | ? | -53* | -15 | -10 | ?
CC(=O)NCCC(=O)Nc1cccc(S(=O)(=O)N(C)c2ccccc2)c1 | 1% | -7% | 24 | -5 | -11 | 3%
COc1ccc(C)cc1NC(=O)c1cccc(C(=O)Nc2cc(C)ccc2OC)c1 | -3% | 15µM* | ? | 44 | -11 | 10µM*
Cc1cccc2cc(CN(Cc3ccco3)C(=O)c3cccs3)c(=O)[nH]c12 | -24% | ? | 3 | 34 | -1 | ?
CCCN1CCN(CCCNC(=S)Nc2ccc(F)cc2)CC1 | 0% | -7% | 12 | 3 | -8 | 24%
Fc1ccccc1Nc1nc(N2CCOCC2)nc(N2CCOCC2)n1 | 3% | 21µM* | -19 | -6 | 1 | ?
CN1CCN(NC(=O)c2cc(-c3ccc(Br)s3)nc3ccccc23)CC1 | . | ? | ? | -17 | -7 | 7.3µM*
